“And” between values parts separate entries of the source, which are not always exact repeats. Equal entries are not always repeated. The source made the active and inactive calls. Rule for the calls: active = hit-call score of the fitted dose curve at least 0.9, where 1 is the maximum; inactive = score below 0.9.
Columns and labels:
[1] = ATG_NFI_CIS: Attagene CIS-FACTORIAL HepG2 Assay for human Nuclear Factor I (NFI) (AID 2282989); settings: HepG2 cis-regulatory reporter, NFI response element transcription; actives raise or lower the signal
Outline: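 Reporter transcription driven by endogenous transcription factors in HepG2 cells; 24 h treatment. Quantitation by labelled RT-PCR fragments on capillary electrophoresis, gain- or loss-of-signal relative to DMSO.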

[2] = target: Myc proto-oncogene protein (Homo sapiens) (UniProt P01106); test: ATG_Myc_CIS: Attagene CIS-FACTORIAL HepG2 Assay for human Myelocytomatosis (Myc) Proto-Oncogene Transcription Factor (AID 2282990); settings: HepG2, Attagene cis-reporter transcription factor activity; actives raise or lower the signal
Chain of Myc proto-oncogene protein (Homo sapiens) (P01106 whole entry, looked up, the tested form may be a part): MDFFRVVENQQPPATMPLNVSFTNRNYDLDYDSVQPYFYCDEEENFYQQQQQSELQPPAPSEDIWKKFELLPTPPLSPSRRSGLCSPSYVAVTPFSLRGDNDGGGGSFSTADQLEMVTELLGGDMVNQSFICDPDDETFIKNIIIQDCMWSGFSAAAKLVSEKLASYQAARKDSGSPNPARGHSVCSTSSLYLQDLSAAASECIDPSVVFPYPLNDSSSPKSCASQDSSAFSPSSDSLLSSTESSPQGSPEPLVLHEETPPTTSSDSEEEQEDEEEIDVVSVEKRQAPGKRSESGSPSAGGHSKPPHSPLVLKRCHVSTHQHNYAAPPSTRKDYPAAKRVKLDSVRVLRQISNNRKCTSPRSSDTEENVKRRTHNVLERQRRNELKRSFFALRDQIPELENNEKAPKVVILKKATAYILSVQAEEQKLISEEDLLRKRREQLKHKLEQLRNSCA
Outline: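 Fluorescence intensity of reporter-specific cDNA fragments, separated by capillary electrophoresis, gives the signal. Transfected HepG2 cells carrying cis-promoter reporter constructs are incubated with compound for 24 h; DMSO serves as baseline.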

[3] = ATG_NF_kB_CIS: Attagene CIS-FACTORIAL HepG2 Assay for human Nuclear Factor Kappa B (NF-kB) (AID 2282991); settings: HepG2 Attagene cis-factorial NF-kB reporter mRNA; actives raise or lower the signal
Outline: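 HepG2 cells transfected with cis-promoter-driven reporter units, so endogenous transcription factor activity is measured. Reporter mRNA quantified 24 h after dosing by RT-PCR and capillary electrophoresis, with bidirectional fitting against DMSO.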

[4] = ATG_NRF2_ARE_CIS: Attagene CIS-FACTORIAL HepG2 Assay for human Nuclear Factor Erythroid 2 Related Factor 2 (NFR2) response to Antioxidant Response Elements (ARE) (AID 2282992); settings: HepG2 Attagene ARE/NRF2 reporter, transcription factor activity; actives raise or lower the signal;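 for AC50: reporter mRNA level measured by RT-PCR and capillary electrophoresis fluorescence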
Outline: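 Cis-factorial assay: transfected HepG2 reporter library, 24 h dosing, mRNA readout via RT-PCR/CE; DMSO-referenced bidirectional analysis.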

[5] = ATG_Oct_MLP_CIS: Attagene CIS-FACTORIAL HepG2 Assay for human Octamer-Binding Transcription Factor (Oct) (AID 2282993); settings: HepG2 Attagene cis-factorial Oct reporter, mRNA; actives raise or lower the signal
Outline: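 Transfected HepG2 cells, 24 h treatment. Reporter mRNA quantified by RT-PCR–capillary electrophoresis; bidirectional fitting against DMSO.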

[6] = target: Cellular tumor antigen p53 (Homo sapiens) (UniProt P04637); test: ATG_p53_CIS: Attagene CIS-FACTORIAL HepG2 Assay for human p53 Transcription Factor (AID 2282994); settings: HepG2 p53 cis-element reporter, Attagene mRNA; actives raise or lower the signal
Chain of Cellular tumor antigen p53 (Homo sapiens) (P04637 whole entry, looked up): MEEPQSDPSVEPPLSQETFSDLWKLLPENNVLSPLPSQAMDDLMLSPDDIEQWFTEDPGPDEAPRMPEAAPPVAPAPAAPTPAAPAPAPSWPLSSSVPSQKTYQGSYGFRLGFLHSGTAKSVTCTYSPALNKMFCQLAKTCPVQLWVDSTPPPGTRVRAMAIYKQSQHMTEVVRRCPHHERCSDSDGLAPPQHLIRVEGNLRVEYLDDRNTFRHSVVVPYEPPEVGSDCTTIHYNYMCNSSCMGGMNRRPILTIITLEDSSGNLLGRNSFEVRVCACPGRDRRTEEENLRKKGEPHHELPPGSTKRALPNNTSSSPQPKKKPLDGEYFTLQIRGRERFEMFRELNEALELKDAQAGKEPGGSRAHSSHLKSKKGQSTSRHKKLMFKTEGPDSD
Outline: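 Using HepG2 hepatoma cells carrying cis-acting multiplexed reporters, mRNA induction is detected after a 24 h exposure. Gain- and loss-of-signal responses are fitted relative to DMSO-treated cells.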

[7] = BSK_3C_TissueFactor: BioMAP Diversity Plus: 3C Assay for Tissue Factor Biomarker Activity (AID 2282997); settings: BioMAP 3C HUVEC, tissue factor biomarker readout; actives raise or lower the signal
Outline: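 HUVEC were treated 24 h, then surface tissue factor measured by ELISA and fitted bidirectionally against DMSO. Parallel SRB total-protein staining assessed overt cytotoxicity at the same time point.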

[8] = BSK_3C_uPAR: BioMAP Diversity Plus: 3C Assay for Urokinase-type plasminogen activator receptor (uPAR) Biomarker Activity (AID 2282998); settings: BioMAP 3C HUVEC, uPAR biomarker ELISA; actives raise or lower the signal
Outline: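 Readout: ELISA for surface uPAR. System: human umbilical vein endothelial primary cells, 24 h after chemical exposure. Analysis: bidirectional fit, DMSO baseline.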

[9] = BSK_3C_VCAM1: BioMAP Diversity Plus: 3C Assay for Vascular cell adhesion molecule 1 (VCAM1) Biomarker Activity (AID 2282999); settings: BioMAP 3C HUVEC, VCAM1 ELISA, cytokine-stimulated; actives raise or lower the signal
Outline: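 Human umbilical vein endothelial cells (3C system), biomarker read by ELISA 24 h after dosing; bidirectional fit against DMSO baseline. Cytotoxicity tracked by SRB total-protein staining in parallel cultures at biomarker time.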

[10] = BSK_4H_Eotaxin3: BioMAP Diversity Plus: 4H Assay for Eotaxin 3 Biomarker Activity (AID 2283000); settings: primary human endothelial cells (HUVEC); actives raise or lower the signal
Outline: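 Eotaxin-3 (CCL26) levels were measured by ELISA in HUVEC primary cultures 24 h post-dosing. Gain or loss of signal was fitted in both directions, with DMSO serving as baseline and negative control.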

Measured: AC50

C=CCOCC(O)CCl (stereo unspecified)
inactive: [1] | [2] | [3] | [5] | [6] | [7] | [8] | [9] | [10]
active: [4] 63 µM

O=C(O)c1cc(Cl)cc([N+](=O)[O-])c1Cl
inactive: [1] | [2] | [3] | [4] | [6]

CCOc1nc(F)cc2nc(S(=O)(=O)Nc3c(Cl)cccc3C(=O)OC)nn12
active: [4] 27 µM
inactive: [1] | [2] | [3] | [5] | [6] | [7] | [8] | [9] | [10]

Cc1cc(O)c(Cl)c(C)c1Cl
active: [4] 33.4 µM
inactive: [1] | [2] | [3] | [5] | [6]

CCO[Si](CCCN=C=O)(OCC)OCC
inactive: [1] | [2] | [3] | [4] | [5] | [6] | [7] | [8] | [9] | [10]

O=CC1CC1
inactive: [1] | [2] | [3] | [4] | [5] | [6]

CCCCCCCCCCc1ccccc1
inactive: [1] | [2] | [3] | [4] | [6]
active: [5] 53.6 µM

CCCCCCCCC(=O)OCC
active: [4] 47.4 µM
inactive: [1] | [2] | [3] | [5] | [6]

C=CCOc1c(Br)cc(Br)cc1Br
active: [7] 13.7 µM | [8] 5.76 µM | [9] 24.3 µM | [10] 29.3 µM
inactive: [1] | [2] | [3] | [4] | [5] | [6]

C=CC(C)(CCC=C(C)C)OC(=O)C(C)C (stereo unspecified)
inactive: [1] | [2] | [3] | [6]
active: [4] 100 µM

CCCC(C)CCC(C)=O (stereo unspecified)
inactive: [1] | [2] | [3] | [4] | [6]

C=CC(=O)OCCC(=O)O
active: [4] 43.2 µM
inactive: [1] | [2] | [3] | [6]

CCOC(=O)c1ccccc1C(=C1C=C(Br)C(=O)C(Br)=C1)c1cc(Br)c(O)c(Br)c1
inactive: [2] | [4]
active: [1] 22.4 µM | [3] 43 µM | [5] 53.1 µM | [7] 18.6 µM and 9.69 µM | [8] 20 µM and 17.9 µM | [9] 22.9 µM and 21.4 µM | [10] 22.7 µM and 23 µM

CC(C)C(=O)C(C)C
active: [4] 27.1 µM | [5] 29.2 µM
inactive: [1] | [2] | [3] | [6] | [7] | [8] | [9] | [10]

CCOc1ccc(N)c([N+](=O)[O-])c1
inactive: [1] | [2] | [3] | [4] | [5] | [6]

CC(=O)c1ccc2c(c1)CCCC2
inactive: [1] | [2] | [3] | [4] | [6]

CCCCC(CC)COC(=O)c1ccccc1O (stereo unspecified)
inactive: [1] | [2] | [3] | [4] | [5] | [6] | [9]
active: [7] 1.8 µM | [8] 17.9 µM | [10] 15.2 µM

CCOC(=O)[C@H](C)O
active: [4] 26.7 µM
inactive: [1] | [2] | [3] | [6]

CCO[Si](C)(OCC)OCC
inactive: [1] | [2] | [3] | [4] | [6] | [7] | [8] | [9] | [10]

NC(CO)(CO)CO
inactive: [1] | [2] | [4] | [5] | [6]

CCCCCCCC/C=C\CCCCCCCC(=O)O
inactive: [1] | [2] | [5]
active: [4] 100 µM

Nc1ccc2cc3ccccc3cc2c1
active: [4] 47 µM
inactive: [1] | [2] | [5]

O=C1CCCN1CCO
inactive: [1] | [2] | [3] | [4] | [6] | [7] | [8] | [9] | [10]

O=S1(=O)OC(c2ccc(O)cc2)(c2ccc(O)cc2)c2ccccc21
inactive: [1] | [2] | [4] | [5]

Cc1ccc(C(C)(C)C)cc1
inactive: [1] | [2] | [4] | [5]

CC1=NN(c2cc(S(=O)(=O)O)ccc2Cl)C(=O)C1N=Nc1ccccc1 (stereo unspecified)
inactive: [1] | [2] | [4] | [5]

CC(C)(C)C(=O)CCc1ccc(Cl)cc1
inactive: [1] | [2] | [4] | [5]

C=CC(C)(C)C
inactive: [1] | [2] | [4] | [5] | [6]

From PubChem BioAssay (EPA / NIEHS)
